Where “and” joins values, the source holds several entries; their conditions need not be identical. Identical values can stand only once. Results filed as inconclusive are left out. Calls of active or inactive are those of the source. Unless noted, calls follow the shape of the dose curve; as a rule, active = well fitted curve in the direction sought with a large enough effect; inconclusive = small, poorly fitted or top-dose-only effect, or another doubt; inactive = no such curve, though single readings can be large; an effect the other way counts as inactive or inconclusive.

We go through 18 compounds from PubChem BioAssay (NCATS).

Assay [1] in a line: HEK293 24hr Apoptosis Induction qHTS against the NCATS CANVASS Library (AID 1347359). Also: 0% is about no effect. Put shortly:
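HEK293 cells (500/well, DMEM + 10% FBS) were exposed to compounds in an 11-point series for 24 hours at 37 degrees C, then caspase-3/7 activity was read by Caspase-Glo DEVD luciferase luminescence after 15 min.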
Background: qHTS replaces the single test concentration by a dilution series.

A short description of assay [2]: qHTS for Antimalaria activity screened against the NCATS CANVASS Library (AID 1347380). Also: nearly all actives have a fitted effect of over 40% in size. Also: potency is read from the fitted curve at half-maximal effect.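 As to activity change, negative = inhibition: Plasmodium falciparum strain Dd2 asexual parasites grown in red blood cells.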 The method, boiled down: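 Growth inhibition of asexual erythrocytic P. falciparum Dd2 was quantified by SYBR Green DNA staining. Cultures grew 72 h with compound (11-point series) in hypoxic gas at 37C; lysis and staining lasted 18 h.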
A short description of assay [3]: qHTS assay for small molecule disruptors of mitochondrial membrane potential screened against the NCATS CANVASS Library (AID 1347389). Also: % is scaled to controls: 0 for no effect and ±100 for the full control effect; nearly all actives have a fitted effect of over 60% in size. The method, boiled down: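 Compounds tested in 11-point qHTS series on HepG2 cells for 1 hr; membrane-potential dye added for 30 min at 37C. Lower red-to-green ratio indicates loss of potential.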
Assay [4] can be described thus: qHTS for activators of dead-cell proteases activity screened against the NCATS CANVASS Library (AID 1347392).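 Also: luminescence from protease leaking out of membrane-damaged cells cleaving impermeant substrate; 0% is about no effect; rising signal means more cytotoxicity.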 Put shortly:
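HepG2 cells (2000/well) attached 18 h at 37C, then exposed 5 h to compounds (11-point qHTS). Dead-cell protease activity read as luminescence from cell-impermeant AAF-aminoluciferin substrate after 15 min at room temperature.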

Assay [5] in a line: Vero-766 cells viability qHTS against the NCATS CANVASS Library: Counterscreen for Zika virus inhibition assay (AID 1347394). Also: nearly all actives have a fitted effect of over 60% in size. Also: potency is read from the fitted curve at half-maximal effect. The method, boiled down:
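Counterscreen for toxicity: Vero 766 cells exposed 72 h to an 11-point compound series, viability by CellTiter-Glo.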

Assay [6] is described as follows: UWB1.289 Cancer Cell Toxicity qHTS against the NCATS CANVASS Library (AID 1347347). Also: nearly all actives have a fitted effect of over 60% in size. Also: potency is read from the fitted curve at half-maximal effect. Put shortly: (§1)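 Per well, 1000 cells; exposure 72 h with compound at 11 final concentrations; readout CellTiter-Glo luminescence.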
Assay [7] in a line: U-118MG Cancer Cell Toxicity qHTS against the NCATS CANVASS Library (AID 1347351). Also: potency is read from the fitted curve at half-maximal effect. The method, boiled down: as §1
Assay [8] is described as follows: qHTS for Hypoxia signaling pathway (HIF-1) agonists against the NCATS CANVASS Library (AID 1347375). Also: 0% is about no effect. Put shortly:
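Inducers of HIF-1 signaling were detected in ME-180 cells bearing an HRE-driven beta-lactamase reporter after 17 h compound exposure. Activity came from CCF4-AM FRET emission ratio (460/530 nm) in qHTS format.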

Assay [9] is described as follows: Viability qHTS for inhibitors of the SERCaMP assay screened against the NCATS CANVASS Library (AID 1347400). Also: nearly all actives have a fitted effect of over 70% in size. Also: potency is read from the fitted curve at half-maximal effect. Put shortly:
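Cytotoxicity counter-screen: ATP content (CellTiter-Glo luminescence) of SH-SY5Y-GLuc SERCaMP MJH297 cells after 48 h at 37C with compounds in an 11-point qHTS series.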

Assay [10] in a line: OV-SAHO Cancer Cell Toxicity qHTS against the NCATS CANVASS Library (AID 1347348). Also: nearly all actives have a fitted effect of over 55% in size. Also: potency is read from the fitted curve at half-maximal effect. The method, boiled down: as §1
Assay [11] is described as follows: COV-362 Cancer Cell Toxicity qHTS against the NCATS CANVASS Library (AID 1347352). Also: potency is read from the fitted curve at half-maximal effect. Put shortly:
(§2)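 qHTS cytotoxicity: compounds tested in 11 concentrations on 1000 seeded cells per well over 72 h; bortezomib served as control; signal from CellTiter-Glo luminescence.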

The nature of assay [12]: qHTS Assay for Lipid Storage Modulators (AID 1519; calls by dose curve; as to activity change, negative = inhibition: % is scaled to controls: 0 for no effect and ±100 for the full control effect). The following applies: Drosophila S3 cells, BODIPY lipid droplet/cell ratio, laser cytometry, cells loaded with oleic acid. Put shortly: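 Cells seeded at 5,000 per well were treated with compounds over a concentration series and loaded with oleic acid (400 uM, as added). Lipid droplet fluorescence (488 nm excitation, 500-530 nm channel) was read by laser-scanning cytometry and normalized to 20 uM Triacsin C.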

The nature of assay [13]: UWB1.289-WTBRCA1 Cancer Cell Toxicity qHTS against the NCATS CANVASS Library (AID 1347354). The method, boiled down: as §2
A short description of assay [14]: KB-3-1 Cancer Cell Toxicity qHTS against the NCATS CANVASS Library (AID 1347366). Also: nearly all actives have a fitted effect of over 75% in size. Also: potency is read from the fitted curve at half-maximal effect. Put shortly: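 Cytotoxicity toward KB-3-1 cells (500/well, DMEM + 10% FBS) was scored by CellTiter-Glo luminescence following 72 hr exposure at 37C, with bortezomib titrated as control.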

`C/C(=C\[C@H](C)C(=O)/C=C/CC1CC(=O)NC(=O)C1)[C@@H]1OC(=O)CCCC/C=C/[C@H](O)[C@@H](O)[C@@H]1C`: the Potency entry in assay [1], in [2], in assay [3], in assay [4] and in assay [5] was “inactive” each time.

Turning to `CO[C@@H]1[C@H](O)[C@@H](C)O[C@@H](OC[C@@H]2C(C)OC(=O)/C=C/[C@H](C)C(O[C@@H]3O[C@H](C)CC4(OC(=O)O[C@@H]4C)C3O)[C@@H](C)CC(C)C(=O)/C=C/[C@H]3OC23)[C@@H]1OC` (stereo partly drawn), the Potency in assay [6] was 18.8 µM (active); in assay [7], 16.8 µM (active); in assay [2], 14.9 µM (active); in assay [9], 42.8 µM (active). Further, in [8], the call was inactive. Besides, the Potency entry in assay [3], in assay [4] and in assay [5] was “inactive” each time.

Consider `C=C1C(=O)O[C@H]2[C@H]1CCC(C)=C1CC[C@@](C)(O)[C@@H]12`, for which the Potency in assay [6] was 18.8 µM (active); in assay [10], 18.8 µM (active); in [11], 16.7 µM (active); in [9] it was 42.8 µM (active). Besides, the Potency result in assay [1], in [4] and in assay [5] was “inactive” in each case.

Turning to `C=C[C@@](C)(O)CC[C@@H]1[C@@]2(C)CCCC(C)(C)[C@@H]2CC[C@@]1(C)O`, the activity change, negative = inhibition in assay [12] (at 57.5 µM (top of the series)) is -12.3% (inactive). Moreover, the values for the max response in assay [12] (measured here: cell count channel max response) and in assay [12] (measured here: lipid channel max response) were -15% and -21.7%, respectively. For the same compound, the Potency entry in assay [10], in assay [11], in assay [13], in assay [14], in [4] and in assay [5] was “inactive” each time. In [9], the Potency entry is “inactive”. For the same compound, the result in assay [8] was inactive.

Take `COc1ccc([C@@H]2c3cc4c(cc3C[C@H](C)C2C)OCO4)cc1OC` (stereo partly drawn): the Potency entry in assay [10] and in assay [7] was “inactive” in each case. Besides, in assay [9], the Potency is 27 µM (active).

On to `C/C(=C\[C@@H](C)CC/C=C/CC/C=C/C(=O)O)[C@H](O)[C@H](C)C(=O)CCCC1CC(=O)NC(=O)C1`, for which the Potency result in assay [10], in [7], in [11], in assay [13], in assay [14] and in assay [2] was “inactive” throughout. Further, the Potency entry in assay [4], in [5] and in [9] was “inactive” each time. The call in [8] was inactive.

For `C/C(=C\[C@H](C)C(=O)C[C@H](O)CC1CC(=O)NC(=O)C1)[C@@H]1OC(=O)CCCC/C=C/[C@@H](O)C[C@@H]1C`, the Potency in assay [6] is 9.41 µM (active); in [14], 9.35 µM (active). Further, the Potency result in assay [1], in [3] and in assay [4] was “inactive” throughout. For the same compound, the result in assay [8] was inactive.

With `C/C1=C/[C@@H](C)[C@H](O)C/C=C/CC/C=C/C(=O)O[C@@H]1[C@H](C)C(=O)CCCC1CC(=O)NC(=O)C1`, the Potency result in assay [1], in assay [14], in assay [2] and in assay [4] was “inactive” throughout. Also, in assay [8], the compound was classed as inactive.

Take `C[C@H](CCC(O)C(C)(O)CO)[C@@]1(O)CC[C@@]2(C)C3=C(CC[C@@]21C)[C@@]1(C)CCC(OC(=O)CCC(=O)O)C(C)(C)[C@@H]1CC3` (stereo partly drawn): the Potency entry in [10], in assay [7], in [11], in assay [1], in [14] and in assay [4] was “inactive” throughout. Further, the Potency result in assay [9] is “inactive”. Also, the Potency in assay [5] was 29.5 µM (active).

As for `CC(C)=CCC[C@]1(C)[C@H]2CC(=O)[C@@]3(CO3)[C@@H]1C2`, the Potency result in [6], in [10], in [7], in [13], in assay [1] and in assay [14] was “inactive” in each case. Also, the Potency entry in assay [3], in assay [4], in assay [5] and in assay [9] was “inactive” each time.

For the compound `C/C=C/c1cc2c(c(=O)o1)C(=O)[C@@H](O)[C@H](C)O2`, the Potency was 16.7 µM (active) in assay [10] and 34 µM (active) in assay [9]. Moreover, the Potency entry in [7], in [1], in assay [14], in [2] and in assay [5] was “inactive” each time. The result in assay [8] was inactive.

With `CC(C)[C@@H]1CC(=O)c2coc3c2[C@H]1C[C@@H](C)C3=O`, the Potency entry in [13] is “inactive”. Also, the compound was classed as inactive in assay [8].

On to `CC[C@@H](c1cc(OC)c(OC)cc1OC)[C@H](C)[C@@H](/C(C)=C/c1cc(OC)c(OC)cc1OC)c1cc(OC)c(OC)cc1OC`, for which the Potency entry in assay [6], in assay [7], in [11], in [14], in [5] and in assay [9] was “inactive” each time. Also, in assay [8], the compound was called inactive. The Potency in assay [2] is 747 nM (active) and 1.88 µM (active).

Turning to `CC[C@@H]1[C@H](C)[C@H](c2cc(OC)c(OC)cc2OC)[C@@H](C)[C@H](c2cc(OC)c(OC)cc2OC)[C@]12C=C(OC)C(=O)C=C2OC`, the Potency in assay [2] is 2.98 µM (active); in [5], 20.9 µM (active).

Regarding `COc1ccc([C@@H]2c3cc4c(cc3C(=O)[C@H](C)C2C)OCO4)cc1OC` (stereo partly drawn), the Potency entry in assay [10], in assay [11], in assay [13], in [1] and in assay [3] was “inactive” each time.

For `COc1cc(C2C3=C(Cc4cc5c(cc42)OCO5)C(=O)OC3)cc(OC)c1OC` (stereo not drawn), the Potency result in [1] and in assay [4] was “inactive” throughout. The Potency in assay [14] was 0.105 µM (active); in assay [2], 9.41 µM (active); in assay [5] it was 0.186 µM (active); in [9], 0.0604 µM (active). For the same compound, the call in assay [8] was inactive.

Consider `C=C1C[C@H]2O[C@@H]3[C@@H]4[C@H](CC[C@@](C)(O)[C@@H]42)[C@H](C)COC3(C)[C@@H](OC(=O)CCCCCCC)C[C@H]1O` (stereo partly drawn), for which the Potency entry in assay [7], in assay [1], in assay [3] and in [9] was “inactive” each time. For the same compound, the outcome in assay [8] was inactive. Further, the Potency in assay [2] was 0.0059 µM (active).

Take `CC1=C[C@H]2[C@H]3C(=O)C(c4ccc(O)cc4)=C[C@@]3(c3ccc(O)cc3)[C@@H]1C(=O)[C@]2(C)O`: the Potency result in [10], in [1] and in assay [3] was “inactive” throughout. Moreover, the results for the Potency in assay [14], in [2] and in assay [9] were 0.332 µM (active), 0.0019 µM (active) and 0.48 µM (active), respectively. In addition, the call in assay [8] was inactive.
